Screening results: PubChem, National Center for Advancing Translational Sciences (NCATS)
This is a sample that favours compounds with a hit; in the whole collection about 11% have one here.
FLuc inh: Firefly luciferase inhibition profiling of diverse chemical library using quantitative high-throughput screening; Luciferin 4-monooxygenase (Photinus pyralis), P08659; purified P. pyralis luciferase, luminescence, biochemical; AID 1347043, 2019; hit rate 2.5% among 76,000; Potency, µM (titrated, usually from 115 µM), usual class: inhibitors; note: nearly all actives have a fitted effect of over 65% in size
Target sequence (P08659 whole entry, looked up): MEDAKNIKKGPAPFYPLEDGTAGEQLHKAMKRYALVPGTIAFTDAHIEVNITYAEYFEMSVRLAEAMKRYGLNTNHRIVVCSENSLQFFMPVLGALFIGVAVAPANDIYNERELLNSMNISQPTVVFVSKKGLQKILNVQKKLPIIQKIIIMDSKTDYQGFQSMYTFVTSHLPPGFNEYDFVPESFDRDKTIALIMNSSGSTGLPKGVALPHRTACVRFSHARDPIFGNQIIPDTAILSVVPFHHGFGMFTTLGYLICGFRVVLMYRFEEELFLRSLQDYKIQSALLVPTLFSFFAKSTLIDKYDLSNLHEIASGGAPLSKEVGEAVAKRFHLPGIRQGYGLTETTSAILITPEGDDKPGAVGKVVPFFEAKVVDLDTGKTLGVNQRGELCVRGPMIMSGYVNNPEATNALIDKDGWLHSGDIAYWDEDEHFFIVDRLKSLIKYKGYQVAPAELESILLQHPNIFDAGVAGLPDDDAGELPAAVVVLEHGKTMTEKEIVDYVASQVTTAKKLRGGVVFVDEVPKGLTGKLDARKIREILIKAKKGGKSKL
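Luminescence read by CCD imager after adding enzyme (10nM final) to wells holding compound, titrated in qHTS. Substrates 10uM each D-luciferin and ATP; buffer 50mM Tris acetate pH 7.5, 10mM Mg acetate, Tween-20, BSA.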
NIH3T3 tox: Cytotoxic Profiling in NIH 3T3 Cell Line of Diverse Libraries Using Quantitative High-Throughput Screening; NIH 3T3 viability, CellTiter-Glo ATP luminescence, 48-72 h; Potency, µM (top dose mostly 96.7 µM), without a hit: at the highest dose activity change, negative = cytotoxicity, usual class: inhibitors; hit rate 4.3% among 94,000; AID 1345082, 2018; note: nearly all actives have a fitted effect of over 55% in size
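NIH 3T3 cells at 400 cells/well received 23 nL of compound by pintool and were incubated 48 or 72 h at 37 °C. Viability was read as ATP-coupled CellTiter-Glo luminescence.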
hNpr1 antagonist: Natriuretic polypeptide receptor (hNpr1) antagonism - Primary qHTS; Atrial natriuretic peptide receptor 1 (Homo sapiens), P16066; HEK293 hNpr1 GloSensor cGMP, ANP-stimulated luminescence; Potency, µM (titrated, usually from 46.3 µM), for the others: at the highest dose activity change, negative = inhibition, most hits filed as inhibitors; hit rate 1.6% among 76,000; calls by dose curve; note: nearly all actives have a fitted effect of over 60% in size
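HEK293 cells stably expressing human Npr1 and cGMP GloSensor pGS-40F, loaded 2 h with 2% GloSensor reagent, given compound 30 min at room temperature. Luminescence read before and 20 min after 0.1 nM hNppA.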
HEK293 tox: Cytotoxic Profiling in HEK 293 Cell Line of Diverse Libraries Using Quantitative High-Throughput Screening | HEK 293 viability, ATP luminescence (CellTiter-Glo), 48-72 h | Potency, µM (titrated, usually from 115 µM), inactives show at the top dose activity change, negative = cytotoxicity, actives largely listed as inhibitors | hit rate 6.6% among 94,000; note: nearly all actives have a fitted effect of over 60% in size
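Viability of HEK 293 cells, plated at 250 cells/well, was judged by cellular ATP after compound treatment for 48 or 72 hr. Luminescence was imaged 10 min after CellTiter-Glo addition at room temperature.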
An asterisk follows results filed as active; i = inactive; ? = inconclusive; . = no result shown; [ ] = remark or other dose. Unless noted, calls come from the whole dose curve; as a rule, active = well fitted curve in the direction sought with a large enough effect; inconclusive = small, poorly fitted or top-dose-only effect, or another doubt; inactive = no such curve, though single readings can be large; an effect the other way counts as inactive or inconclusive. % is set by controls: 0 for no effect and ±100 for the full control effect; potency is the fitted concentration of half-maximal effect.

SMILES	FLuc inh	NIH3T3 tox	hNpr1 antagonist	HEK293 tox
Cc1noc(C)c1[S+](=O)([O-])N1CCCN(c2ccc3nnc(-c4ccccc4)n3n2)CC1	.	-30%	.	79µM*
C=CCCOC(=O)N1C[C@@H](C(=O)OCC)[C@@H]2Oc3cc(OC)ccc3[C@@H]21	.	?	.	-18%
CCN(CC)Cc1nc(C2(O)CCN(C3CCC(F)(F)CC3)CC2)cs1	i	?	9%[70.6 µM]	?
Cc1ncsc1C1N(C2CCN(Cc3cn(C)c4ccccc34)CC2)C(=O)C12CCCC2 (stereo unspecified)	i	-22%	1%	79µM*
O=C(c1ccc(-c2ccc(N3CCSCC3)nc2)cc1)N1CCOCC1	?	35µM*	?	25µM*
COc1ccccc1CNC[C@H]1O[C@H](Cc2cc(-c3ccccc3)on2)CC[C@@H]1O	i	89µM*	-13%[70.6 µM]	?
c1ccc(-c2ccc(CNCc3cccs3)o2)cc1	35µM*	-22%	-25%	?
O=C(NCc1ccccc1)N1CC(Oc2cccc(-c3nc(-c4ccccc4)no3)c2)C1	i	?	-20%	18µM*
COc1cccc(C(=O)NC2CCN(CCn3nc4n(c3=O)CCCC4)C2)c1 (stereo unspecified)	.	-12%	.	4%
O=C1CC(c2ccccc2)N(C(=O)C2CC2)CCCN(C(=O)c2ccc3cc[nH]c3c2)CCN1 (stereo unspecified)	i	-9%	4%	i
COc1ccc(Cl)cc1NC(=O)CCC1CCCN(c2nc(C)cc(C)n2)C1 (stereo unspecified)	i	?	4%	?
COCC(=O)NC[C@@H]1C=C(C)[C@H](Cc2nc3ccc(C(=O)OC)cc3[nH]2)C[C@H]1C(C)C	i	100µM*	-10%[70.6 µM]	63µM*
CCN1CC(c2ccccc2)CC2(CCN(C(=O)Nc3ccccc3)CC2)C1 (stereo unspecified)	i	-19%	-2%	?
C#CCNC(=O)c1nc(-c2cccc(C(F)(F)F)c2)c2cnccn12	i	?	?	?
COc1cccc(CNC(=O)c2ccc3nnc(-c4ccccc4OC)n3c2)c1	.	-24%	.	2%
COc1ccc(-c2noc(-c3nc(C(C)C)no3)n2)cc1OC	i	i	1%	?
CC(C)CCN1CCOc2cc(C(=O)N(C)c3cccnc3)ccc2C1	i	?	-15%[70.6 µM]	112µM*
COc1cc(CNC2CCCCCCC2)ccc1OCC(O)CN1CCSCC1 (stereo unspecified)	i	79µM*	-9%	?
O=C(Nc1ccc(Oc2cccnc2)cc1)C1CCN(CCCc2ccccc2)CC1	i	?	-12%	25µM*
Cc1cccc(-c2noc([C@@H]3Cc4nc[nH]c4CN3C(=O)NC(C)C)n2)c1	?	?	-1%[70.6 µM]	-18%[172 µM]
Cc1cnc(CCNC(=O)C2CCCC2)n1Cc1ccc(F)cc1	i	-20%	4%	-19%
CCN1c2cc(C(=O)Nc3ccc(OC)c(OC)c3)ccc2C(=O)N2CCCCC21 (stereo unspecified)	i	?	-12%	?
COCCN1CCN(C[C@@H]2C=C(C)[C@H](Cc3nnc(-c4ccc(OC)cc4)o3)C[C@H]2C(C)C)CC1	i	40µM*	0%	40µM*
CC(C)Oc1cccc(-c2ccc(C(=O)N(C)C)cc2)c1	?	?	-2%	35µM*
c1cnc(N2CCOCC2)c(CN(Cc2ccsc2)CC2CCCO2)c1 (stereo unspecified)	i	-26%	-2%	-24%
SMILES	FLuc inh	NIH3T3 tox	hNpr1 antagonist	HEK293 tox
NC(=O)c1cccnc1N1CCC(n2cc(-c3ccccc3Cl)nn2)CC1	i	-24%	-9%	79µM*
O=C(N[C@H]1CCN2C(=O)c3cc(-c4cccc(C(F)(F)F)c4)ccc3NC(=O)[C@H]12)c1cnccn1	i	79µM*	-1%	45µM*
CCc1ccc(NC(=O)c2ccc3c(c2)N(C)C2CCCCN2C3=O)cc1 (stereo unspecified)	14µM*	?	0%	?
COCc1ccc2c(c1)c(OC(C)(C)C(N)=O)nn2Cc1cccc(OC)c1	i	?	6%[70.6 µM]	?
O=C(NC1C[C@H]2CC[C@@H](C1)N2C(=O)NCCc1ccccc1)c1ccc(F)cc1 (stereo partly specified)	.	-20%	.	?
CN(C)c1cccc(C(=O)N2CCN(C(=O)c3nnn4c3COC(c3ccccc3)C4)CC2)c1 (stereo unspecified)	?	?	-5%	?
O=C(COc1ccccc1)N1CCOc2ccc(CN3CCc4ccccc4C3)cc2C1	i	?	?	32µM*
CC1(COc2ccccc2)COc2ccc(C(=O)NCc3cnccn3)cc2N1 (stereo unspecified)	i	?	-2%[70.6 µM]	?
CS(=O)(=O)N(Cc1ccccn1)C1CN(C(=O)c2ccoc2)C1	.	-2%	.	-1%
O=C(c1cccc(Cl)c1)N1CCc2nc(-c3ccc(Cl)cc3)nc(-c3ccccc3)c2C1	?	?	2%	?
COc1ccccc1-c1cn2c(n1)CO[C@@H](CNCc1ccc(F)c(F)c1)C2	i	?	1%[70.6 µM]	?
Cc1noc(-c2ccc(OC3CN(C(=O)NC4CCCCC4)C3)cc2)n1	i	?	?	40µM*
COc1ccc(NC(=O)O[C@@H]2CO[C@H]3[C@@H]2OC[C@@H]3NC(=O)Nc2cccc(C#N)c2)cc1	i	-9%	1%	-13%
Cc1nn2c(c1-c1ccccc1C(C)C)N(C(=O)c1cccc(N(C)C)c1)CCC2	i	?	-2%[70.6 µM]	?
O=C(NCCc1ccc(Cl)cc1)c1nc(-c2cccnc2)c2ccccn12	i	40µM*	-3%	32µM*
O=C(NCc1cccc(C(F)(F)F)c1)C1CCCN1Cc1ccc(-c2cncnc2)cc1 (stereo unspecified)	.	?	.	50µM*
COc1cc(CN2CCC(C)(NC(C)=O)CC2)cc(NCc2ccccc2)c1	i	-10%[138 µM]	2%[70.6 µM]	?
O=C(C1CCCC1)N1CC2(CCN(Cc3ccccn3)CC2)Cc2ccccc21	.	?	.	100µM*
CCc1cccc(NC(=O)Cn2c(-c3cccc(Cl)c3)nc(C)c(CCO)c2=O)c1	i	?	-5%	40µM*
Cc1cccc(Nc2nc(N)nc(CN3CC[C@@](O)(C4CCC4)[C@H](C)C3)n2)c1	i	?	3%	?
O=C(Cc1ccccc1Cl)N1CCCN(c2cc(-c3ccccc3)[nH]n2)CC1	i	?	-9%	?
O=C(C1CCCN1C(=O)Nc1ccc(Cl)cc1)N1CCC(N2Cc3cccn3C2=O)CC1 (stereo unspecified)	.	28µM*	.	?
